Screening data: PubChem, several laboratories
Rtt109 Vps75 – C. albicans Rtt109 histone acetyltransferase inhibition; 330,000 tested, 0.16% active; Q5AAJ8; inhibition, % at 34.9 µM; AID 540336; purified Rtt109/Vps75, ThioGlo CoA-SH fluorescence, 4 h;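 active = inhibition of at least 50% in every replicate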
Rce1 inhib – yeast Ras-converting enzyme inhibition | Q03530 | yeast membranes, quenched prenylated peptide cleavage fluorescence | calls only | 290,000 tested, 0.27% active | AID 2563;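 active = fall in fluorescence gain of 50% or more versus controls, with final raw signal at or below 3038400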
HDAC3 inh – blocks human histone deacetylase 3; O15379; recombinant HDAC3, fluorogenic peptide/trypsin coupled, fluorescence; inhibition, % at 8.3 µM; 320,000 tested, 0.15% active; AID 2718; in the data active = inhibition above about 26%, passing the limit was not always enough
GRK2 inh – inhibitors of human GRK2 displacing RNA aptamer; P25098; bead flow cytometry, FAM-aptamer displacement from GRK2; inhibition of aptamer binding, % at 10 µM; 330,000 tested, 0.59% active; AID 488847;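 active = inhibition of aptamer binding above 40%, roughly 3 SD of noise, on plates passing a quality check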;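 also: median bead fluorescence of bound FAM aptamer so fluorescent compounds give negative values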
Target sequence (P25098 whole entry, looked up): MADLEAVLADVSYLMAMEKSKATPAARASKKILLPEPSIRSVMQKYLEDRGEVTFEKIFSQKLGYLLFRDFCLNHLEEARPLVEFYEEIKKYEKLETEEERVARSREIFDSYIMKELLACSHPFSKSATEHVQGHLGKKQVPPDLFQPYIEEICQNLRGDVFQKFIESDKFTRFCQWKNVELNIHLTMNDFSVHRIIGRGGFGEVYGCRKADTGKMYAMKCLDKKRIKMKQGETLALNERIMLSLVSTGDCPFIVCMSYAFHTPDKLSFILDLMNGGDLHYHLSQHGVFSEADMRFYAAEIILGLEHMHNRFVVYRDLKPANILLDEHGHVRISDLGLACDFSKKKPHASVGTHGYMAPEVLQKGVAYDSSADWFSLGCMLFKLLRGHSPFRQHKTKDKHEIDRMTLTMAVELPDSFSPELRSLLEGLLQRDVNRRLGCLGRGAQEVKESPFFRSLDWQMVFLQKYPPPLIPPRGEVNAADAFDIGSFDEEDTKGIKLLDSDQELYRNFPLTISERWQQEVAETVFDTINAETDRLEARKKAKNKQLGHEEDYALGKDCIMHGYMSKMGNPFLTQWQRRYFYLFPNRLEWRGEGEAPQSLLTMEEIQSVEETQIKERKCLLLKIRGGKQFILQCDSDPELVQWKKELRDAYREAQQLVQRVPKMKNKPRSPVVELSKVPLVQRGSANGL
ALR inh – blocks human ALR sulfhydryl oxidase activity | P55789 | purified ALR, DTT oxidation, H2O2 HRP-luminol luminescence | inhibition, % (concentration not given with the values) | 290,000 tested, 3.8% active | AID 485317;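 active = mean replicate inhibition above about 79%, with every replicate also reaching it, limit read from the data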
Efflux pump mplx – inhibitors of Candida antifungal efflux pumps expressed in yeast; inhibition, % at 10 µM; 330,000 tested, 0.44% active; S. cerevisiae Candida pump triplex, Nile Red efflux;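 active = plate passing quality check with inhibition over a set limit, or well fluorescence over plate mean plus 4 SD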;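 also: Nile Red retained in pooled yeast measured as flow cytometry median fluorescence; higher means more Nile Red kept so more efflux inhibition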
Cmpd fluor yeast – compound fluorescence in yeast efflux pump counter-screen; 1,700 tested, 4% active; fluorescence ratio to DMSO, % at 10 µM; shares compounds with Efflux pump mplx; S. cerevisiae AD/pABC3, flow cytometry; AID 588517;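 active = fluorescence ratio to DMSO above its plate's cutoff, the plate mean ratio plus 5 SD, cut at about 210% in these data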;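 also: unstained yeast with no Nile Red so the signal is compound autofluorescence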
Mdr1 pump inh – blocks the Candida albicans Mdr1 efflux pump in yeast. inhibition, % at 10 µM. S. cerevisiae AD/CaMDR1, Nile Red efflux, flow cytometry. 1,700 tested, 1% active. shares compounds with Efflux pump mplx; in the data active = inhibition above about 26%;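 also: higher means more Nile Red retained so more efflux inhibition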
CaCdr2 efflux inh – Candida Cdr2 efflux pump inhibition | S. cerevisiae AD/CaCDR2, Nile Red retention, flow cytometry | AID 588520 | 1,700 tested, 4% active | Nile Red retention ratio vs DMSO, % at 10 µM | shares compounds with Efflux pump mplx; in the data active = Nile Red retention ratio vs DMSO above about 190%;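 also: higher ratio means more blocking of Cdr2 efflux of the dye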
Cdr1 pump inh – blocks the Candida albicans Cdr1 efflux pump in yeast; shares compounds with Efflux pump mplx; S. cerevisiae AD/CaCDR1, Nile Red efflux, flow cytometry; inhibition, % at 10 µM; 1,700 tested, 1% active;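 active = inhibition above the screen-wide mean plus twice its standard deviation, cut at about 32% in these data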
A number is an active result. Hits are enriched below; roughly 4.5% of the tested compounds scored in any of these assays.

How did COc1ccc(CN(C(=O)c2cccc(OC)c2)C2CCS(=O)(=O)C2)cc1 (centres undefined) do in these assays?
Rce1 inhib: inactive; HDAC3 inh: inactive; GRK2 inh: inactive; ALR inh: inactive; Efflux pump mplx: inactive

How did CCC(Sc1nc2cc(OC)c(OC)cc2c(=O)n1CCc1ccc(OC)c(OC)c1)C(=O)NCCOC (centres undefined) do in these assays?
Rtt109 Vps75: inactive; HDAC3 inh: inactive; GRK2 inh: inactive; ALR inh: inactive; Efflux pump mplx: 1.3; Cmpd fluor yeast: inactive; Mdr1 pump inh: inactive; CaCdr2 efflux inh: inactive; Cdr1 pump inh: inactive

How did O=C(COC(=O)c1c2ccccc2cc2ccccc12)Nc1ncc(C(F)(F)F)cc1Cl do in these assays?
Rtt109 Vps75: inactive; Rce1 inhib: inactive; HDAC3 inh: inactive; GRK2 inh: inactive; ALR inh: inactive; Efflux pump mplx: 0.4; Cmpd fluor yeast: inactive; Mdr1 pump inh: inactive; CaCdr2 efflux inh: inactive; Cdr1 pump inh: inactive

How did Cc1cc(C)c2c(n1)sc1c(-c3ccccc3)c(C#N)c(N)nc12 do in these assays?
Rtt109 Vps75: inactive; Rce1 inhib: inactive; HDAC3 inh: inactive; GRK2 inh: inactive; ALR inh: inactive; Efflux pump mplx: 18; Cmpd fluor yeast: inactive; Mdr1 pump inh: inactive; CaCdr2 efflux inh: inactive; Cdr1 pump inh: inactive

How did O=C(COC(=O)C1CCCCC1)Nc1ccc(S(=O)(=O)N2CCOCC2)cc1 do in these assays?
Rtt109 Vps75: inactive; Rce1 inhib: inactive; HDAC3 inh: inactive; GRK2 inh: inactive; ALR inh: inactive; Efflux pump mplx: inactive

How did Cc1ccccc1OCCC(=O)OCC(=O)c1c(N)n(CC(C)C)c(=O)n(C)c1=O do in these assays?
Rtt109 Vps75: inactive; Rce1 inhib: inactive; HDAC3 inh: inactive; GRK2 inh: inactive; Efflux pump mplx: 6.2; Cmpd fluor yeast: inactive; Mdr1 pump inh: inactive; CaCdr2 efflux inh: inactive; Cdr1 pump inh: inactive

How did COCC(=O)NCc1ccc2c(c1)cc(C)n2C do in these assays?
Rtt109 Vps75: inactive; HDAC3 inh: inactive; GRK2 inh: inactive; ALR inh: inactive; Efflux pump mplx: inactive

What do the screens show for `CCCSc1nnc(N)s1`?
Rtt109 Vps75: inactive; Rce1 inhib: inactive; HDAC3 inh: inactive; GRK2 inh: inactive; ALR inh: inactive; Efflux pump mplx: 18; Cmpd fluor yeast: inactive; Mdr1 pump inh: inactive; CaCdr2 efflux inh: inactive; Cdr1 pump inh: inactive

Results for CCCC(NC(=O)C(C)NC(=O)CO/N=C1\C=C2CCC3C4CCC(C(C)=O)[C@@]4(C)CCC3[C@@]2(C)CC1)C(=O)O (some centres undefined) ?
Rtt109 Vps75: inactive; Rce1 inhib: inactive; HDAC3 inh: inactive; GRK2 inh: inactive; ALR inh: inactive; Efflux pump mplx: inactive

Results for CC(C)CCNC(=O)CCSCCC(=O)NCCC(C)C ?
Rtt109 Vps75: inactive; Rce1 inhib: inactive; HDAC3 inh: inactive; GRK2 inh: inactive; ALR inh: inactive; Efflux pump mplx: 8.9; Cmpd fluor yeast: inactive; Mdr1 pump inh: inactive; CaCdr2 efflux inh: inactive; Cdr1 pump inh: inactive

How did O=C(Cn1c(NCCO)nc2ccccc21)NCCc1ccccc1 do in these assays?
Rtt109 Vps75: inactive; HDAC3 inh: inactive; GRK2 inh: inactive; ALR inh: inactive; Efflux pump mplx: inactive

How did COc1ccc(CNC(=O)CSc2nn3c(=O)c(C(C)(C)C)nnc3s2)cc1OC do in these assays?
Rtt109 Vps75: inactive; Rce1 inhib: inactive; HDAC3 inh: inactive; GRK2 inh: inactive; ALR inh: inactive; Efflux pump mplx: inactive

Results for Cn1ccc(NC(=O)c2ccc(Cl)cc2)n1 ?
Rtt109 Vps75: inactive; HDAC3 inh: inactive; GRK2 inh: inactive; Efflux pump mplx: 150.6; Cmpd fluor yeast: inactive; Mdr1 pump inh: inactive; CaCdr2 efflux inh: inactive; Cdr1 pump inh: inactive

What do the screens show for `COc1ccccc1C(=O)COC(=O)/C=C/c1ccccc1`?
Rtt109 Vps75: inactive; Rce1 inhib: inactive; HDAC3 inh: inactive; GRK2 inh: inactive; ALR inh: inactive; Efflux pump mplx: 6.2; Cmpd fluor yeast: inactive; Mdr1 pump inh: inactive; CaCdr2 efflux inh: inactive; Cdr1 pump inh: inactive

What do the screens show for `CCc1nn(CC(=O)N2CCN(c3ccc(OC)cc3)CC2)c(=O)c2cc3occc3n12`?
Rtt109 Vps75: inactive; Rce1 inhib: inactive; HDAC3 inh: inactive; GRK2 inh: inactive; ALR inh: inactive; Efflux pump mplx: inactive

Results for COc1ccccc1N1CCN(/N=C/C(Cl)=C/c2ccccc2)CC1 ?
Rtt109 Vps75: inactive; Rce1 inhib: inactive; HDAC3 inh: inactive; GRK2 inh: inactive; ALR inh: inactive; Efflux pump mplx: inactive

What do the screens show for `CC(C)(CNC(=O)/C=C/c1ccc(F)cc1)CNC(=O)/C=C/c1ccc(F)cc1`?
Rtt109 Vps75: inactive; Rce1 inhib: inactive; HDAC3 inh: inactive; GRK2 inh: inactive; ALR inh: inactive; Efflux pump mplx: 12.6; Cmpd fluor yeast: inactive; Mdr1 pump inh: inactive; CaCdr2 efflux inh: inactive; Cdr1 pump inh: inactive

How did CN1CCN(C2=CC3=CC(=C(C#N)C#N)CCC3CC2)CC1 (centres undefined) do in these assays?
Rtt109 Vps75: inactive; Cmpd fluor yeast: inactive; Mdr1 pump inh: inactive; CaCdr2 efflux inh: 243; Cdr1 pump inh: inactive

How did Cc1ccccc1C(=O)N1CCN(c2ncccn2)CC1 do in these assays?
Rtt109 Vps75: inactive; Rce1 inhib: inactive; HDAC3 inh: inactive; GRK2 inh: inactive; ALR inh: inactive; Efflux pump mplx: inactive

What do the screens show for `CCC(C)c1ccccc1NC(=O)C(C)OC(=O)CN1C(=O)NC(C)(C)C1=O` (centres undefined)?
Rtt109 Vps75: inactive; Rce1 inhib: inactive; HDAC3 inh: inactive; GRK2 inh: inactive; ALR inh: inactive; Efflux pump mplx: inactive

Results for O=C(c1ccncc1)N1CCN(S(=O)(=O)c2ccc(F)cc2)CC1 ?
Rtt109 Vps75: inactive; HDAC3 inh: inactive; GRK2 inh: inactive; ALR inh: inactive; Efflux pump mplx: inactive

What do the screens show for `O=C(c1ccc(Cl)s1)N1CCN(c2ncccn2)CC1`?
Rtt109 Vps75: inactive; Rce1 inhib: inactive; HDAC3 inh: inactive; GRK2 inh: inactive; ALR inh: inactive; Efflux pump mplx: inactive

Results for Cc1ccc(S(=O)(=O)Nc2cc(C(C(=O)OC(C)C)C(=O)C(F)(F)F)c(O)c3ccccc23)c(C)c1 (centres undefined) ?
Rtt109 Vps75: inactive; Rce1 inhib: inactive; HDAC3 inh: inactive; GRK2 inh: inactive; ALR inh: inactive; Efflux pump mplx: 12.6; Cmpd fluor yeast: inactive; Mdr1 pump inh: inactive; CaCdr2 efflux inh: inactive; Cdr1 pump inh: inactive

How did COc1ccc(CN2CCNC(=O)C2CC(=O)N(C)C2CCOCC2)c(F)c1 (centres undefined) do in these assays?
Rtt109 Vps75: inactive; Rce1 inhib: inactive; HDAC3 inh: inactive; GRK2 inh: inactive; ALR inh: inactive; Efflux pump mplx: inactive

How did Cc1ccccc1S(=O)(=O)Cc1ccc(C(=O)NC(C)c2ccccc2)o1 (centres undefined) do in these assays?
Rtt109 Vps75: inactive; Rce1 inhib: inactive; HDAC3 inh: inactive; GRK2 inh: inactive; ALR inh: inactive; Efflux pump mplx: inactive
